Source: PubChem BioAssay AID1942 (Johns Hopkins Ion Channel Center, 2009)
Screen size: about 2,400 compounds; about 580 (24%) were called active. Only a sample is shown. A number with no mark means an inactive call.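 The calls were made as follows: active = activity change at or above the mean plus 3 SD of buffer wells without dofetilide, per plate; inactive = the rest.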

Target: Potassium voltage-gated channel subfamily KQT member 2 (Rattus norvegicus) (UniProt O88943)
Assay: rat KCNQ2 channel activation by compounds alone, confirmation, counter-screen for hERG block protector project, cell-based, CHO, FluxOR thallium flux (AID 1942);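 also: normalized value minus buffer-control mean plus three SD of buffer wells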
Details: CHO-KCNQ2 cells, FluxOR thallium flux fluorescence; at 10 µM; stronger effect = higher value

Potassium voltage-gated channel subfamily KQT member 2 (Rattus norvegicus), sequence (O88943 whole entry, looked up): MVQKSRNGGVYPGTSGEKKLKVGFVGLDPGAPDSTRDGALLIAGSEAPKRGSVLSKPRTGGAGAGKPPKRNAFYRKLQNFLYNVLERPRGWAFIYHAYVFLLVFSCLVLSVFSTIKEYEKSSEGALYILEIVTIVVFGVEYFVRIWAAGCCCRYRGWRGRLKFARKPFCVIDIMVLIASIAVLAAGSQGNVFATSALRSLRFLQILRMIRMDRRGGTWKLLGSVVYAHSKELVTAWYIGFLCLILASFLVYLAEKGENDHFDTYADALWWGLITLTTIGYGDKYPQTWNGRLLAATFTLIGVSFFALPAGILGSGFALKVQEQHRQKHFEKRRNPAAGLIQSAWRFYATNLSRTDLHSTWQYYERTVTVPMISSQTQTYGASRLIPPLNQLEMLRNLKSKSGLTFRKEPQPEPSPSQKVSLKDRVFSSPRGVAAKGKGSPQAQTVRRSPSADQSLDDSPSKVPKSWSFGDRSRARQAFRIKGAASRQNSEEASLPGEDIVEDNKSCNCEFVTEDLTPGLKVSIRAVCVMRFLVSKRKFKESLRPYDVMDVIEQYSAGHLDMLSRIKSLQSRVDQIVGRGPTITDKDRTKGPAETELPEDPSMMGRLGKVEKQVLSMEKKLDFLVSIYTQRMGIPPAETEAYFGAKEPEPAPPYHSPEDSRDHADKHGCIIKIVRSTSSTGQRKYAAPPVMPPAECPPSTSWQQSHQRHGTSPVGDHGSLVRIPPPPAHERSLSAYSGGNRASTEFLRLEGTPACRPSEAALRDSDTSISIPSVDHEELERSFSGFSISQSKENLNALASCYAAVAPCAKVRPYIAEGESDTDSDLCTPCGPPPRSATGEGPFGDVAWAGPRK

| Compound | activity change, less the hit threshold |
| --- | --- |
| Cn1c(=O)c2c(nc(Cl)n2CC(=O)N2CCCCC2)n(C)c1=O | -22.7% |
| CSc1nc(C)c2c(n1)N(c1ccc(C(C)C)cc1)CC2 | -17.3% |
| Cc1cc(C)cc(-n2ncc3c2CCCC3NC(=O)c2csnn2)c1 (stereo not given) | -28.6% |
| CCc1ccc2c(c1)c(N=NC1=NC(=O)CS1)c(O)n2CC | 26.5% (active) |
| COCCn1cnc2c1c(=O)n(CC#N)c(=O)n2Cc1ccccc1 | -22% |
| CC(=O)c1sc(-c2ccc(F)cc2)cc1NS(=O)(=O)c1ccc(C)cc1 | -14.9% |
| O=C(/C=C/Nc1ccc(F)c(F)c1)c1cccs1 | -17.4% |
| COc1cccc(C2C3=C(N=c4s/c(=C\c5ccc(OCC(=O)O)cc5)c(=O)n42)c2ccccc2CC3)c1 (stereo not given) | -38.5% |
| O=C(NN1C(=O)C2C(c3ccccc3)C=CC(c3ccccc3)C2C1=O)c1ccncc1 (stereo not given) | -42.5% |
| COc1ccc(/C=C/c2cc(=O)c3cc(Cl)ccc3o2)cc1 | -18.8% |
| O=C(NC(=S)N1CCc2ccccc21)c1ccco1 | 0.6% (active) |
| C=C(C)CSc1nnc2[nH]c(=O)cc(N)n12 | -18.3% |
| COc1ccc(CS(=O)(=O)CC2(O)CCN(C(=O)c3cccc(C(F)(F)F)c3)CC2)cc1 | -25.4% |
| Fc1ccccc1NC(=S)N/N=C/c1ccccc1Br | -25.7% |
| O=C(NC(=S)Nc1ccccc1N1CCCCC1)c1cccs1 | -23.1% |
| O=C(NC(=S)Nc1ccc(C(F)(F)F)cc1)c1csnn1 | 87% (active) |
| CC1=NN(C(=O)c2ccc(Cl)cc2)C(O)(c2ccccc2)C1 (stereo not given) | -5.5% |
| O=c1c2cc(Br)ccc2nc(-c2ccccc2)n1O | 36.9% (active) |
| S=c1[nH]nc(CSc2nc3ccccc3s2)n1C1CCCCC1 | -2.2% |
| Cn1nnnc1Sc1ncnc2scc(-c3ccc(F)cc3)c12 | -21.3% |
| Cn1nnnc1SCC(=O)Nc1ccccn1 | -5.9% |
| O=C(NC(=S)NNC(=O)c1cccs1)c1ccc(Br)o1 | -12.6% |
| c1ccc(-c2n[nH]c(-c3ccccn3)n2)cc1 | 5.9% (active) |
| COc1ccccc1NC1=C(NC(C)=O)C(=O)c2ccccc2C1=O | 14.4% (active) |
| Cc1ccc(O)c(C(=O)CC(=O)c2ccc(Cl)cc2)c1 | -16.6% |

| Compound | activity change, less the hit threshold |
| --- | --- |
| CCOc1ccccc1C(=O)NC1CC2CCCC(C1)N2Cc1nnnn1Cc1ccco1 (stereo not given) | -26.4% |
| S=c1[nH]c2ccc(Cl)cc2s1 | 101% (active) |
| O=C1CC(N2CCN(c3ccccc3Cl)CC2)C(=O)N1c1ccc(F)cc1 (stereo not given) | -9.2% |
| Cc1ccc(/C=C/C(=O)C2C(=O)c3ccccc3C2=O)cc1 | 48.1% (active) |
| O=C(CN1CCCCCC1)Nc1ccc(Oc2ccccc2)cc1 | -20.3% |
| CCOC(=O)c1cccc(C(=O)Nc2nc3ccc(OC)cc3s2)n1 | -15.8% |
| Cc1ccccc1NC(=S)NC(=O)c1cc(-c2ccccc2)nc2ccccc12 | 2% (active) |
| COC(=O)c1c(NC(=O)C(C)(C)C)csc1C | -9.2% |
| O=C(CC1NC(=O)NC1=O)Nc1ccccc1 (stereo not given) | -21.4% |
| CCn1c2ccccc2c2cc(NC(=O)COc3ccccc3)ccc21 | -20.7% |
| Cc1oc2cc(O)ccc2c(=O)c1N1C(=O)c2ccccc2C1=O | -14.7% |
| COc1cc2c(cc1OC)CN(C(=O)c1sccc1C)CC2 | -20.7% |
| C=CCN(CC=C)C(=S)NC(=O)c1ccc([N+](=O)[O-])cc1 | 48.5% (active) |
| O=C(Nc1ccsc1C(=O)O)c1ccccc1Cl | -14.7% |
| O=C(NC(=S)N1CCN(C/C=C/c2ccccc2)CC1)c1ccc(Cl)nc1 | 7.4% (active) |
| COc1ccc(N2CCN(S(=O)(=O)c3ccc(Br)s3)CC2)cc1 | -14.9% |
| O=C(N/N=C/c1cc([N+](=O)[O-])ccc1O)c1ccc(COc2ccc3c(c2)CCC3)o1 | -47.5% |
| Cc1cccc2nc(-c3cccnc3)c(NCCC(C)C)n12 | -51.2% |
| CCCn1c(SCC(N)=O)nc2c(c1=O)C1(CCCC1)Cc1ccccc1-2 | -2.1% |
| COc1cccc(C=Nc2cc(C)cc(C)c2)c1O | 10% (active) |
| Cc1nn(-c2ccc(Cl)nn2)c(=O)c2ccccc12 | -19.3% |
| CN1C(=O)/C(=N/OC(=O)c2ccccc2)c2ccccc21 | -19.8% |
| COC(=O)Nc1c(-c2ccccc2)nc2ccccn12 | -17% |
| CC(=O)OCC1O[C@@H](O[C@@H]2C[C@H]3C(C)(C)[C@H](OC(C)=O)CC[C@]3(C)[C@H]3CC[C@]45C[C@]4(CC[C@H]5[C@@H](C)C[C@@H](O)[C@H](O)C(C)(C)O)[C@@]32C)[C@H](O)[C@@H](O)[C@@H]1O (stereo not given in full) | 1% (active) |
| COc1cccc(C(=O)/C=C/Nc2ccc(S(=O)(=O)Nc3cnc4ccccc4n3)cc2)c1 | -20.6% |

| Compound | activity change, less the hit threshold |
| --- | --- |
| CCn1c(SC(C)C(=O)O)nc2sc3c(c2c1=O)CCC3 (stereo not given) | 25.4% (active) |
| O=C(c1ccc2c(c1)N(Cc1ccccc1F)C(=O)c1ccccc1S2(=O)=O)N1CCCC1 | -23.2% |
| CCOc1ccc2nc(/N=C/c3c(C)[nH]n(-c4ccc(C)cc4)c3=O)sc2c1 | 102% (active) |
| COc1ccc(C(=O)Nc2ccc(-n3nncc3C(C)(C)C)cc2)cc1 | 17.5% (active) |
| O=C(CCSc1ccc(Br)cc1)c1ccc(O)cc1 | -15% |
| CCOC(=O)N/N=C\c1ccc(-c2cc(Cl)ccc2Cl)o1 | -17.6% |
| O=C(CSc1cccc2cccnc12)N/N=C/c1cccnc1 | -18.6% |
| S=c1nc(C2CC2)[nH]c2ccccc12 | 35.2% (active) |
| CCN1C(=O)/C(=C/c2ccc(C)s2)NC1=S | 36.1% (active) |
| CC(C)CC(=O)Nc1nc(=S)ss1 | -15.9% |
| Cc1cc(C(=O)NNC2CC(=O)N(c3ccc4ccccc4c3)C2=O)c(C)o1 (stereo not given) | -17.4% |
| O=C(c1cccc2c1-c1ccccc1C2)N1CCCCC1 | -20.1% |
| O=C(O)CC1S/C(=N/N=C/c2ccc(-c3ccccc3[N+](=O)[O-])o2)NC1=O (stereo not given) | -23.4% |
| O=C(Nc1ncc(Br)s1)C(Cc1ccccc1)n1cccc1 (stereo not given) | -5.9% |
| CSc1ccc(CNc2nc3ccccc3n3cnnc23)cc1 | -28.3% |
| O=C(NC(=S)NCc1ccccc1)c1cccs1 | 5.6% (active) |
| CCN1C(=O)C2(/C(=C(\O)c3ccc4c(c3)OCCO4)C(=O)C(=O)N2CCCOC)c2ccccc21 (stereo not given) | -12.7% |
| CCOc1cc(N2CCOCC2)c(OCC)cc1NC(=O)CCC1CCCC1 | 75.8% (active) |
| CCC(C)(C(=O)NC1CCCC1)N(Cc1ccco1)C(=O)c1ccccn1 (stereo not given) | -21.1% |
| Cc1c(C(=O)N/N=C/c2ccccn2)nnn1-c1nonc1N | -9.3% |
| CCn1ncc(Cl)c1C(=O)NC(=S)Nc1ccccc1Br | 29.9% (active) |
| Cc1cc(C(=O)NCc2ccc(S(N)(=O)=O)cc2)ccc1[N+](=O)[O-] | -13.6% |
| C/C(=N\NC(=O)c1cc2ccccc2cc1O)c1ccc(C)o1 | 30.2% (active) |
| NNC(=O)CNc1ccccc1Cl | -15.1% |
| Cc1ccc(-c2noc(CCC(=O)NC3CCCC3)n2)cc1 | -9.6% |

| Compound | activity change, less the hit threshold |
| --- | --- |
| CC(C)c1ccc(NC(=O)C2CC3CCC2C3)cc1 (stereo not given) | 21.5% (active) |
| Cc1ccc(-c2csc3nc[nH]c(=S)c23)cc1 | 41% (active) |
| Cc1nc2c(C(=O)NCc3cccs3)cnn2c(C)c1Cc1ccccc1 | -25.2% |
| O=S(=O)(Nc1ccc(Cc2ccncc2)cc1)c1ccc(Cl)c(Cl)c1 | -20.9% |
| Cc1cc(NC(=O)/C(C#N)=C/c2ccco2)n(-c2ccccc2)n1 | -20.2% |
| O=c1[nH]c(=O)n(CCc2ccc(F)cc2)c(O)c1C=NCc1ccc2c(c1)OCO2 | -22.5% |
| CCC1(c2ccccc2)NC(=S)N(c2ccc(C)cc2)N1 (stereo not given) | 102% (active) |
| O=[N+]([O-])c1ccc(Cl)c(/C=N/Nc2nc(N3CCOCC3)nc(N3CCOCC3)n2)c1 | -7.2% |
| CC(=O)Oc1c(-c2ccco2)oc2ccccc2c1=O | 6.8% (active) |
| COc1ccc(/C=C/C(=O)NC(=S)NNC(=O)c2cccs2)cc1 | -21.3% |
| COCCNC(=O)C(=O)N/N=C/c1ccc(C(=O)OC)cc1 | -24.8% |
| COc1ccc(-n2c(=S)[nH]c3ccccc3c2=S)cc1 | -7.3% |
| CC1CN(C(=S)NC(=O)c2ccc(Cl)cc2)CC(C)O1 (stereo not given) | -3.2% |
| Cc1cc(C(=O)CCC(=O)NC(C)c2ccc(S(N)(=O)=O)cc2)c(C)s1 (stereo not given) | -10% |
| Cc1c(C)c2ccc(OCC(=O)N[C@@H](Cc3ccccc3)C(=O)O)cc2oc1=O | -10% |
| COc1ccc(OC)c(NC(=S)NC(=O)c2ccc(Br)o2)c1 | -6.9% |
| O=C(N/N=C1/C(=O)c2cccc3cccc1c23)c1ccc(Cl)cc1 | 73.4% (active) |
| CCOc1ccc2nc(/N=C/c3nc(-c4ccccc4)oc3O)sc2c1 | -11.5% |
| COc1cc(NC(=O)c2ccc3c(c2)OCO3)ccc1NC(=O)c1cccs1 | -18.6% |
| NC(=O)c1cccnc1Nc1cccc([N+](=O)[O-])c1 | -14.1% |
| CC1Oc2ccccc2N(CC(=O)N2CCCCCC2)C1=O (stereo not given) | -17.7% |
| Cc1ccc2[nH]c(C(=O)O)c(-c3ccccc3)c2c1 | -8.1% |
| O=C(C1CC(=O)N(c2ccc3c(c2)OCCO3)C1)N1CCCC(C(F)(F)F)C1 (stereo not given) | -22.3% |
| CCOc1ccccc1Nc1nc(-c2sc(C)nc2C)cs1 | -22% |
| C=CCNC(=S)Nc1nc2c(cc1C(=O)OCC)CCCC2 | 1.1% (active) |
